# Assay results: PubChem BioAssay AID1508602 (The Scripps Research Institute Molecular Screening Center, 2020)
# Values joined by “and” are separate entries in the source; they are usually repeats but may differ in a detail not shown here. Equal values may be shown once. The campaign covered roughly 650,000 compounds. About 6,800 (1%) were called active. No stated cut-off is given here; in the data, active means activation above about 4.9%; inactive means the rest. Shown is part of a subset that was picked to be rich in actives. The source holds several records for some structures; these can differ, active in one and inactive in another.
# Target: G-protein coupled receptor 151 (Homo sapiens) (UniProt Q8TDV0)
# Sequence (Q8TDV0 whole entry, looked up): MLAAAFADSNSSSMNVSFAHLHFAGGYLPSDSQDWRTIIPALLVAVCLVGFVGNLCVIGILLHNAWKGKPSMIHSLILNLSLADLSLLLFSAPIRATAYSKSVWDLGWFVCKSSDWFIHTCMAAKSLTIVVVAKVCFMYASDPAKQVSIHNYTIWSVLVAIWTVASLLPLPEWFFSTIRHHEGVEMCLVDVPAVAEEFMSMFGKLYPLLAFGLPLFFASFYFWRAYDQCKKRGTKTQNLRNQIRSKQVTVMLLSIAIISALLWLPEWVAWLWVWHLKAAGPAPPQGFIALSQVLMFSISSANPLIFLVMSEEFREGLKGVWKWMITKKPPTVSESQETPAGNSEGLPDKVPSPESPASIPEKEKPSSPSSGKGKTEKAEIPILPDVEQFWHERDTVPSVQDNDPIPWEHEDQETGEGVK
# Test: activators of human GPR151, primary screen, cell-based, PathHunter beta-arrestin, luminescence (AID 1508602);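 further: 0% = median of compound wells and 100% = cells with positive control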
# Settings: PathHunter beta-arrestin GPR151 cells, at 11.2 µM, stronger effect = higher value
row,Structure (SMILES),activation
1,CCCCOc1ccc(OC(=O)c2ccc(-c3ccc(CC)cn3)cc2)cc1,0.589% (inactive)
2,NC(=O)c1nc(-c2cccc(Cl)c2)nc2c1[nH]c(=O)n2-c1ccccc1,-0.457% (inactive)
3,COc1ccc(C2CC(c3cccs3)=NN2C(=O)CSc2nnc(CNC(=O)c3cccc(C)c3)n2Cc2ccccc2)cc1 (stereo not given),-0.0797% (inactive)
4,COc1cc([N+](=O)[O-])ccc1NC(=O)N1CCN(C2CCCCC2)CC1,-0.0069% (inactive)
5,O=C(Nc1cc(Cl)cc(Cl)c1)c1ccc(F)c(S(=O)(=O)NCc2ccco2)c1,0.664% (inactive)
6,CCN(CC)C(=O)C1CCCN(c2nc3ncnc(NCCc4ccc(OC)cc4)c3[nH]2)C1 (stereo not given),0.885% (inactive)
7,O=C(CCS(=O)(=O)c1cccc2nsnc12)N1CCCCCC1,-0.702% (inactive)
8,CCOC(=O)C1(Cc2cccc(OC)c2)CCCN(C(=O)COc2ccccc2OC)C1 (stereo not given),2.47% (inactive)
9,Cc1cc(=O)[nH]c(NCCC(=O)O)n1,0.811% (inactive)
10,Cc1ccnc(-n2c(=O)c3cc4c(=O)n(-c5cc(C)ccn5)c(=O)c4cc3c2=O)c1,-0.463% (inactive)
11,CCOC(=O)c1cnc2c(C)c(Cl)ccc2c1Nc1cccc(C)c1,1.7% (inactive)
12,CCOC(=O)c1c(NC(=O)COC(=O)C(C)c2c(F)c(F)cc(F)c2F)sc2c1CCCC2 (stereo not given),1.7% (inactive)
13,O=C(O)c1cc(N=Cc2cccnc2)ccc1O,0.982% (inactive)
14,Cc1nc(SCC(=O)Nc2cccc3ccccc23)n[nH]1,-0.295% (inactive)
15,O=C(O)CNC(=O)/C=C\c1ccc(Cl)cc1,0.187% (inactive)
16,Cc1nnc(SCc2ccc(CSc3nnc(C)n3N)cc2)n1N,-2.22% (inactive)
17,COc1ccccc1C(=O)N/C(=C/c1ccc2c(c1)OCO2)C(=O)N1CCCCC1,0.0614% (inactive)
18,CCOC(=O)c1cc2c(=O)n3ccccc3nc2n(Cc2ccco2)c1=NC(=O)c1ccc(Cl)cc1,-0.357% (inactive)
19,OCCC1CN(Cc2ccc3cc(F)ccc3n2)CCN1C1CCCC1 (stereo not given),9.5% (active)
20,Cc1ccc(-c2noc(CNC(=O)c3cc(C)ccc3C)n2)cc1,0.749% (inactive)
21,CCC(=O)Nc1cc(C(=O)O)ccc1C,5.86% (active)
22,O=C(/C=C/c1ccccc1)c1ccccc1O,5.61% (active)
23,Cc1ccc([N+](=O)[O-])cc1S(=O)(=O)Nc1cccc(N(C)C)c1,0.193% (inactive)

row,Structure (SMILES),activation
1,COc1ccc(C2/C(=C(\O)c3ccc(F)cc3)C(=O)C(=O)N2CCCN2CCOCC2)cc1 (stereo not given),1.83% (inactive)
2,CCc1nn(CCCN2CCN(c3cccc(Cl)c3)CC2)c(=O)n1CCOc1ccccc1,5.41% (active) and -0.0264% (inactive) and -0.848% (inactive)
3,COCCNCCOc1ccc(C(C)(C)C)cc1,8.42% (active)
4,COc1cc(Nc2ccc(-n3cc(CC(=O)NCCCN4CCCC4=O)c4ccccc43)nn2)cc(OC)c1OC,-1.03% (inactive)
5,COC(=O)c1oc2ccc(Br)cc2c1NC(C)=O,6.57% (active)
6,Cc1ccc(CNC(=O)CSc2nc3ccccc3c(=O)n2CC2CCC(C(=O)NCc3ccco3)CC2)cc1 (stereo not given),-0.182% (inactive)
7,COCC1CCN(C(=O)c2cc(COc3ccc4ncccc4c3)on2)C1 (stereo not given),2.98% (inactive)
8,COc1ccc(NC(=S)NC(=O)c2ccc([N+](=O)[O-])cc2)c(OC)c1,3.1% (inactive)
9,COc1ccc(-c2nnc(SCC(=O)NC(N)=O)o2)cc1,0.906% (inactive)
10,CCN(CC)C(=O)C1c2ccccc2C(=O)N(CCOC)C1c1c[nH]c2ccccc12 (stereo not given),-0.555% (inactive)
11,CC1CCC(NS(=O)(=O)c2ccc3c(c2)oc(=O)n3C)CC1 (stereo not given),0.208% (inactive)
12,C[C@H]1Cc2c(COc3ccccc3)nc3c(c2CO1)CN(C(=O)Nc1cccc(C#N)c1)CC3,-0.449% (inactive)
13,COc1ccc(NC(=O)Cn2c(=O)n(-c3ccc(F)cc3)c(=O)c3sccc32)cc1,-0.363% (inactive)
14,CN(C)CC(C)(O)c1ccc2c(c1)CN(C(=O)c1cc(-c3ccsc3)n[nH]1)CCO2 (stereo not given),-0.659% (inactive)
15,Cc1cc(Nc2ccc(F)cc2)n2cnnc2n1,9.65% (active)
16,Cc1ccc(N2C(=O)CC(N3CCN(Cc4ccc(Cl)cc4)CC3)C2=O)cc1Cl (stereo not given),5.11% (active)
17,CC(C)c1ccc(NC(=O)/C=C/c2ccccc2Cl)cc1,1.13% (inactive)
18,O=C(O)c1ccc(Br)c(N2C(=O)c3cc(Cl)c(Cl)cc3C2=O)c1,0.176% (inactive)
19,O=C(CN1C(=O)NC2(CCCCCC2)C1=O)Nc1ccc(S(=O)(=O)N2CCCC2)cc1,1.73% (inactive)
20,CC12CCC(C(=O)NC3CCCCC3)(OC1=O)C2(C)C (stereo not given),4.96% (active)
21,COC(=O)c1cccc(-n2c3nc(=O)[nH]c(=O)c-3cc3ccccc32)c1,-0.76% (inactive)
22,O=C1CN(CC(=O)Nc2c(Cl)cc(Cl)cc2Cl)CCN1,0.357% (inactive)
